# Laboratory results reported in the supplement of paper PMC12067093, “Discovery and optimisation of a covalent ligand for TRIM25 and its application to targeted protein ubiquitination” (Chemical Science, 2025).
# The full data set covers some 21,000 targets. This sample favours those with the largest changes.
# Compound: Cc1cc(ccc1-c1ccccc1)C(=O)N1CCCN(CC1)C(=O)CCl [compound 10]
# Experiment: probe-labelled cysteine peptide fold change vs DMSO (competition) (log2 fold change); higher = less target engagement (more negative = stronger competition)
# Conditions: THP-1, incubation time: 4 h
# 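Further: competitive profiling in live THP-1 cells: cysteine peptides tagged with an iodoacetamide desthiobiotin (IA-DTB) probe, intensity after compound treatment relative to DMSO-treated cells.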
Target,probe-labelled cysteine peptide fold change (10 µM),probe-labelled cysteine peptide fold change (50 µM)
RAB33A_Q14088_135_MWIQECNGHAVPPLVPK (UniProt Q14088),0.0206,0.0086
PRPS1_P60891_41_KFSNQETCVEIGESVR (UniProt P60891),0.0818,0.329
RLF_Q13129_400_TIACLLPEDLEVRR (UniProt Q13129),-0.0742,-0.58
RGPD3_A6NKT7_349_GEAGQNLLEMMACDR<|>RGPD1_P0DJD0_340_GEAGQNLLEMMACDR<|>RGPD2_P0DJD1_348_GEAGQNLLEMMACDR<|>RANBP2_P49792_348_GEAGQNLLEMMACDR<|>RGPD4_Q7Z3J3_349_GEAGQNLLEMMACDR (UniProt Q7Z3J3+P49792+P0DJD1+P0DJD0+A6NKT7),-0.0339,0.0903
PRPF8_Q6P2Q9_2116_KFICISDLR (UniProt Q6P2Q9),0.0139,0.129
RMND5A_Q9H871_328+336_CWYHSIFACPILR (UniProt Q9H871),-0.0698,-0.177
RDH13_Q8NBN7_30_DYVTGGACPSK (UniProt Q8NBN7),-0.162,-0.083
PRKDC_P78527_2342_KNILEESLCELVAK (UniProt P78527),-0.182,-0.0562
RBM4B_Q9BQ04_107_FEEYGPVIECDIVK<|>RBM4_Q9BWF3_107_FEEYGPVIECDIVK (UniProt Q9BWF3+Q9BQ04),0.566,0.744
PRPS2_P11908_165_NCIIVSPDAGGAKR (UniProt P11908),0.121,-0.113
QSOX1_O00391_110_AWRPALYLAALDCAEETNSAVCR (UniProt O00391),-0.147,-0.174
PTER_Q96BW5_196_VLQATAHAQAQLGCPVIIHPGR (UniProt Q96BW5),0.2,0.329
PXN_P49023_387_TWHPEHFVCTHCQEEIGSR (UniProt P49023),-0.0992,-0.106
RET_P07949_987_LMLQCWK (UniProt P07949),0.0807,0.122
PSMC3_P17980_240_ACAAQTK (UniProt P17980),-0.0208,-0.0025
PYCR1_P32322_262_SLLINAVEASCIR (UniProt P32322),0.0279,0.0718
PRR14L_Q5THK1_1503_AQDPSSAGCDQIHGAFAK (UniProt Q5THK1),-0.388,-1.59

Target,probe-labelled cysteine peptide fold change (10 µM),probe-labelled cysteine peptide fold change (50 µM)
PSMC6_P62333_228_DHQPCIIFMDEIDAIGGR (UniProt P62333),-0.0612,0.106
PRKCD_Q05655_261+264_CEDCGMNVHHK (UniProt Q05655),-0.702,-1.69
RGPD3_A6NKT7_141_LKEQLLDCEGEDGWNK<|>RGPD8_O14715_141_LKEQLLDCEGEDGWNK<|>RANBP2_P49792_141_LKEQLLDCEGEDGWNK<|>RGPD4_Q7Z3J3_141_LKEQLLDCEGEDGWNK (UniProt Q7Z3J3+P49792+O14715+A6NKT7),-0.113,-0.334
RBM25_P49756_132_LQAFGFCEYKEPESTLR (UniProt P49756),-0.148,-0.0661
RFXANK_O14593_205_CVEALLAR (UniProt O14593),0.0175,-0.265
PRMT3_O60678_67_LFTSAEETFSHCK (UniProt O60678),0.049,0.0747
RARS2_Q5T160_479_LHSLEETFGCGYLNDFNTACLQEPQSVSILQHLLR (UniProt Q5T160),-0.037,0.0628
RCCD1_A6NED2_139_LPLLPCAR (UniProt A6NED2),-1.01,-1.9
RABGAP1L_Q5R372_665_NNFEDLHCK (UniProt Q5R372),0.206,0.197
PRPF6_O94906_837_KCEHDPHVLLAVAK (UniProt O94906),-0.315,0.18
RACGAP1_Q9H0H5_419_VDDIHAICSLLK (UniProt Q9H0H5),0.00786,0.00467
RANBP2_P49792_1243_ICANHYISPDMK (UniProt P49792),0.0568,0.0875
RANBP2_P49792_707_AEDIENDALSPEEQEECK (UniProt P49792),0.0365,0.0945
PRXL2A_Q9BRX8_88_RPGCFLCR (UniProt Q9BRX8),-2.04,-2.18
RNF123_Q5XPI4_1277_ACINQHLMNNK (UniProt Q5XPI4),-0.0494,-0.231
RLF_Q13129_1494_VCQTADTQGHEHQTTR (UniProt Q13129),0.131,-0.309
PXN_P49023_523_ECFTPFVNGSFFEHDGQPYCEVHYHER (UniProt P49023),0.032,0.12
